High-throughput results deposited in PubChem BioAssay by National Center for Advancing Translational Sciences (NCATS).
Rows were chosen to be rich in hits. Some 2.8% of all compounds tested hit in one or more screens of this group.
FEN1 inh: human FEN1 inhibition. P39748. Recombinant FEN1 flap cleavage, fluorescence, 15 min. Potency, µM (highest dose often 114 µM), for inactives: top-dose activity change, negative = inhibition, usual class: inhibitors. actives 0.35% (n = 390,000); note: potency is the fitted concentration of half-maximal effect; % is set by controls: 0 for no effect and ±100 for the full control effect; nearly all actives have a fitted effect of over 65% in size
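Nuclease activity of 10 nM FEN1 was measured after 15 min of room-temperature exposure to titrated compounds, by adding 50 nM flap substrate and reading plates at 0 and 15 min.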
Pol iota inh: blocks human DNA polymerase iota activity | Pol iota fluorescent replication assay, 10 min | Potency, µM (series often up to 115 µM), for the others: at the highest dose activity, negative = inhibition, usual class: inhibitors | actives 1% (n = 390,000) | AID 588590; note: potency is the fitted concentration of half-maximal effect
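Fluorescent replication assay read twice, at 0 min and 10 min after adding 50 nM (final) substrate. Enzyme (10 nM) and compounds were first incubated 15 min at room temperature; enzyme-free buffer wells were negative controls.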
POLH inh: inhibitors of human DNA polymerase eta; Q9Y253; recombinant Pol eta, fluorescent DNA replication assay; Potency, µM (highest dose often 114 µM), for the others: at the top dose activity change, negative = inhibition, usual class: inhibitors; actives 1.2% (n = 390,000); note: potency is the fitted concentration of half-maximal effect; % is set by controls: 0 for no effect and ±100 for the full control effect
Target sequence (Q9Y253 whole entry, looked up): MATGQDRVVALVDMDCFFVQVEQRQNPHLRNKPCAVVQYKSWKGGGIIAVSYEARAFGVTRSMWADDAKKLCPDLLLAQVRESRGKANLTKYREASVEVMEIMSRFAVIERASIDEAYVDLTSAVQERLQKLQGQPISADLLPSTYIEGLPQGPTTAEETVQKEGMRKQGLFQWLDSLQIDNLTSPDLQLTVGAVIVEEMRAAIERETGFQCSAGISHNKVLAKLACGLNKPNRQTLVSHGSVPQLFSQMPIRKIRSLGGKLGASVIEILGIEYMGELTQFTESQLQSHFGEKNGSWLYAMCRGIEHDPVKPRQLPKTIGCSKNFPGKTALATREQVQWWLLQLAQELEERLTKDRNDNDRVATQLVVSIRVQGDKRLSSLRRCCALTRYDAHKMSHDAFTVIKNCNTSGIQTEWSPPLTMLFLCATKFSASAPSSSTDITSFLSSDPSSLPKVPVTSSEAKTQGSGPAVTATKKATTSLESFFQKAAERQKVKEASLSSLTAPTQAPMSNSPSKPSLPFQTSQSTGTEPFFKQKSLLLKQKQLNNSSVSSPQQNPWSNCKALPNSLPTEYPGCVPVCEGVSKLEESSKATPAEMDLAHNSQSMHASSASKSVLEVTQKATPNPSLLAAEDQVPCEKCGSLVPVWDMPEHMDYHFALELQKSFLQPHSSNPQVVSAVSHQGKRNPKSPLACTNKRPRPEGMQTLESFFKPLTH
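Pol eta at 10 nM preincubated with compounds 15 min at room temperature; reaction started with fluorescent substrate (50 nM final) and read kinetically at 0 and 10 min.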
PI5P4K alpha inh: PI5P4K alpha (human) kinase inhibition | P48426 | max response, % | actives 1.2% (n = 330,000) | PI5P4Kalpha enzyme, ADP-Glo luminescence, 60 min; hits give low values; active = max response of -50% or lower; inconclusive = between -30% and -50%; inactive = -30% or higher; note: value at the top dose of about 77 µM; % is set by controls: 0 for no effect and ±100 for the full control effect
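Compounds were pin-transferred onto PI5P4Kalpha and substrate in HEPES pH 7.4 buffer with EGTA, CHAPS and 5% DMSO. ATP (5 microM final) started the reaction, which ran 60 minutes at room temperature before ADP-Glo detection.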
Pol kappa inh: inhibitors of human DNA polymerase kappa; purified Pol kappa, fluorescent DNA synthesis assay, 10 min; Potency, µM (highest dose often 107 µM), inactives show at the top dose activity, negative = inhibition, most hits filed as inhibitors; actives 0.53% (n = 400,000); AID 588579; note: potency is the fitted concentration of half-maximal effect; % is set by controls: 0 for no effect and ±100 for the full control effect
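Inhibition of 10 nM Pol kappa is measured by a fluorescent read-out at 0 and 10 min following addition of 50 nM substrate (final), with a 15-min room-temperature compound preincubation.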
Pol beta inh: inhibitors of human DNA polymerase beta | Pol beta primer extension/strand displacement, fluorescence kinetic | Potency, µM (doses to about 114 µM), for inactives: at the top dose activity change, negative = inhibition, actives largely listed as inhibitors | actives 1.3% (n = 340,000); note: potency is the fitted concentration of half-maximal effect; % is set by controls: 0 for no effect and ±100 for the full control effect
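Preincubation: enzyme (10 nM) with compound, 15 min, RT. Reaction: substrate added to 50 nM final. Reads: 0 and 10 min. Analysis: normalized, Hill fit.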
The depositor's hits bear a star; u = inconclusive; x = not tested or not shown; ! = not confirmed by another sample; [ ] = another dose, or the depositor's remark. Unless noted, calls come from the whole dose curve; as a rule, active = well fitted curve in the direction sought with a large enough effect; inconclusive = small, poorly fitted or top-dose-only effect, or another doubt; inactive = no such curve, though single readings can be large; an effect the other way counts as inactive or inconclusive.

SMILES | FEN1 inh | Pol iota inh | POLH inh | PI5P4K alpha inh | Pol kappa inh | Pol beta inh
CCOc1cc(C2NC(=O)NC(c3ccccc3)=C2C(=O)c2ccccc2)c(Br)cc1OCC(=O)O (centres undefined) | -18% | 1% | -9% | -1 | -7% | 2%
O=C(NCc1ccco1)c1cc2c(s1)CSC2 | 50µM* | u | 20µM* | x | 11µM* | 14µM*
O=C(Cc1ccc(S(=O)(=O)N2CCOCC2)s1)Nc1ccc(N2CCOCC2)cc1 | 1% | 59% | -23% | -24 | 1% | 32µM*
O=C(CSc1nnc(SCc2ccccc2Cl)s1)N/N=C/c1c[nH]c2ccccc12 | 3% | 7% | u | -6 | -7% | 4%
OCCCn1c(CCNc2nc(-c3ccc(Cl)cc3)cs2)nc2cc(C(F)(F)F)ccc21 | 0% | 10% | -23% | 24 | -11% | x
CC(C)(C)NC(=O)C(c1ccncc1)n1c(=O)c(-c2ccco2)nc2ccccc21 (centres undefined) | x | x | x | -18 | x | x
CCOC(=O)C1=C(C)Nc2nc(SCC)nn2C1c1ccc(OC)cc1 (centres undefined) | 2% | -1% | -7% | 12 | -18% | 37%
C=CS(=O)(=O)c1c2cc(OC)ccc2nc2ccc(OC)cc12 | u | 28µM* | u | -18 | -22% | x
O=C(O)CCc1ccc(-c2ccc(F)cc2)n1CC(=O)O | -11% | u | 11µM* | 0 | -13% | -3%
COC(=O)C(CCSC)NC(=O)C1CCN(c2ncnc3c2nc2n3CCCCC2)CC1 (centres undefined) | -17% | 16% | 11% | x | 9% | 81%
Cc1cc(-c2nnc(SCC(=O)c3ccc(Cl)cc3)o2)no1 | 3% | 22% | 0% | 0 | -16% | -13%
COc1ccc(S(=O)(=O)N2CCCOC2CNC(=O)C(=O)NCCc2ccco2)cc1OC (centres undefined) | 5% | -13% | u | -6 | 2% | 24%
CCCCOCCOCCOCc1cc2c(cc1CCC)OCO2 | x | x | x | x | 1%[60.1 µM] | x
O=c1ccc2c([nH]1)CCCCCCCCCC2 | 0% | 111% | 2% | 9 | 1% | -22%
Cc1ccc(-c2nc3c(c(=O)[nH]c(=O)n3Cc3ccccc3)n2Cc2ccccc2)o1 | -16% | 145% | -18% | u | -7% | 4%
CC1CCCC(C)N1c1ccc(S(=O)(=O)N2CCOCC2)cc1Cl (centres undefined) | 5% | 65% | -17% | 1 | -10% | -19%
O=C(N/N=C1\C(=O)c2cccc3cccc1c23)c1ccc(O)cc1 | -18% | 183% | u | -22 | -9% | 5.6µM*
CN(C(=O)c1cc2c(s1)-c1ccc(Cl)cc1SC2)c1cccc(C(F)(F)F)c1 | 8% | 52% | -22% | x | -6% | -15%
COc1ccc(NC(=O)/C(C#N)=C/c2ccc(-c3ccccc3C(=O)O)o2)cc1 | -14% | 18% | -17% | 0 | -22% | 23%
C=C1CCN(C(Cc2ccccc2)C(=O)NCc2ccccc2)S(=O)(=O)c2ccccc21 (centres undefined) | -25% | -9% | x | x | -5% | x
COc1ccc(C(=O)COC(=O)c2ccc3c(c2)OCO3)c(OC)c1 | -19% | 79µM* | u | u | u | x
COc1ccc(C(=O)Nc2nnc(SCc3cc(=O)c4cccc(F)c4[nH]3)s2)cc1 | -4% | 11% | -15% | x | -11%[60.1 µM] | 9%
CC1=Nc2cc(C(=O)O)ccc2Sc2ccc(Br)cc21 | -2% | u | 50µM* | -16 | u | 1%
Cc1ncc(CO)c2c1Oc1nc(-c3ccccc3)nc(SCC(=O)Nc3cccc(C(F)(F)F)c3)c1C2 | -2% | -15% | u | x | -4% | 35µM*
CC(OC(=O)C1=Cc2ccccc2OC1)C(=O)NCC1CCCO1 (centres undefined) | -6% | u | -10% | -63* | u | x
SMILES | FEN1 inh | Pol iota inh | POLH inh | PI5P4K alpha inh | Pol kappa inh | Pol beta inh
C=CCn1c(SCC(=O)NC(=O)NCc2ccco2)nc2sc(CC)cc2c1=O | -10% | 45µM* | 11µM* | -50* | u | 14µM*
CCS(=O)(=O)c1ccc(N=Nc2ccc(O)c3ncccc23)c(OC)c1 | -19% | 63% | -23% | -5 | -13% | -14%
CCOc1cc(/C=C2/SC(=S)N(CC3CCCO3)C2=O)ccc1O (centres undefined) | -33% | 28µM* | -19% | -16 | -18% | u
CCN(C(=O)C1CCCN(c2ncnc3onc(-c4ccc(F)cc4)c23)C1)c1ccccc1 (centres undefined) | -1% | -6% | -9% | x | -9% | -2%
Cc1cc(C)c(NC(=O)CNC(=O)c2ccccc2OCc2c(C)noc2C)c(C)c1 | 3% | -18% | -17% | -5 | -35% | x
O=C1NC(=S)SC1=Cc1ccc2c(c1)OCO2 | 0% | 21% | -4% | -78* | -4% | x
CSc1ccc(CNC(=O)CCn2ccc3cc(S(=O)(=O)N4CCC(C)CC4)ccc32)cc1 | -16% | -3% | -11% | x | -5% | 25%
CC(=O)Nc1ccc(S(=O)(=O)N/N=C/c2ccc(C)o2)cc1 | 19% | 25µM* | u | -23 | -14% | u
O=C(CSc1nc2sc3c(c2c(=O)n1-c1ccccc1)CCCC3)N/N=C/c1ccc(C(=O)O)cc1 | 4% | 40µM* | u | -11 | u | u
CCCCOc1ccc(C2OC34CCCCC3C(C#N)(C#N)C2(C#N)C(=N)O4)cc1 (centres undefined) | u | 16µM* | u | -25 | -34% | 1%
N#Cc1ccc(N=c2ssnc2Cl)cc1 | u | u | -9% | -91* | -2% | 17%
CCCCNC(=O)CCC(=O)NNc1nc2ccccc2c2nc(-c3ccccc3)nn12 | 11% | -6% | 6% | 3 | 3% | 89µM*!
O=C(OCc1nc2ccsc2c(=O)[nH]1)c1ccco1 | 2% | 47% | 5% | 0 | -13% | x
O=C(O)/C=C/C(=O)Nc1ccc(OC(F)(F)F)cc1Br | 6% | 13% | -12% | 1 | 2% | u
Cc1ccc(Cn2c(C)c3cnn(CC(=O)NCCc4ccc(Cl)cc4)c(=O)c3c2C)cc1 | -20% | 0% | -5% | x | -9% | 24%
O=c1cc(-c2ccccc2)nc2cc(-c3ccco3)[nH]n12 | 4% | 14% | -14% | -8 | 3% | 50µM*
COc1cccc(CNS(=O)(=O)c2ccc(S(=O)(=O)N3CCCC3)cc2)c1 | -2% | 27% | -4% | -1 | 4% | 20µM*
CCC(CC)C(=O)Nc1cccc(C(=O)NCc2ccco2)c1 | 0% | 40µM* | u | x | u | 3.2µM*
Cn1c(C(c2cc3ccccc3n2C)c2cc3ccccc3n2C)cc2ccccc21 | -5% | 7% | x | x | -13% | x
COc1cc(/C=C2\SC(=Nc3ccccc3)NC2=O)cc(Cl)c1O | u | -11% | u | -104* | -14% | 56µM*
